In article PMC4336329 (PLoS ONE, 2015):
Screen size: about 310,000 compounds; about 14,000 (4.5%) showed an effect of 50% or more. The effect is printed as a negative number. This is one part of a sample in which strong results are shown more often than they occur.

These compounds were tested against human ether-à-go-go-related gene (hERG) potassium channel (human, UniProt Q12809) (assay: primary screen, population patch clamp on CHO cells stably expressing hERG; higher = less effect of the substance).
human ether-à-go-go-related gene (hERG) potassium channel, sequence (Q12809 whole entry, looked up): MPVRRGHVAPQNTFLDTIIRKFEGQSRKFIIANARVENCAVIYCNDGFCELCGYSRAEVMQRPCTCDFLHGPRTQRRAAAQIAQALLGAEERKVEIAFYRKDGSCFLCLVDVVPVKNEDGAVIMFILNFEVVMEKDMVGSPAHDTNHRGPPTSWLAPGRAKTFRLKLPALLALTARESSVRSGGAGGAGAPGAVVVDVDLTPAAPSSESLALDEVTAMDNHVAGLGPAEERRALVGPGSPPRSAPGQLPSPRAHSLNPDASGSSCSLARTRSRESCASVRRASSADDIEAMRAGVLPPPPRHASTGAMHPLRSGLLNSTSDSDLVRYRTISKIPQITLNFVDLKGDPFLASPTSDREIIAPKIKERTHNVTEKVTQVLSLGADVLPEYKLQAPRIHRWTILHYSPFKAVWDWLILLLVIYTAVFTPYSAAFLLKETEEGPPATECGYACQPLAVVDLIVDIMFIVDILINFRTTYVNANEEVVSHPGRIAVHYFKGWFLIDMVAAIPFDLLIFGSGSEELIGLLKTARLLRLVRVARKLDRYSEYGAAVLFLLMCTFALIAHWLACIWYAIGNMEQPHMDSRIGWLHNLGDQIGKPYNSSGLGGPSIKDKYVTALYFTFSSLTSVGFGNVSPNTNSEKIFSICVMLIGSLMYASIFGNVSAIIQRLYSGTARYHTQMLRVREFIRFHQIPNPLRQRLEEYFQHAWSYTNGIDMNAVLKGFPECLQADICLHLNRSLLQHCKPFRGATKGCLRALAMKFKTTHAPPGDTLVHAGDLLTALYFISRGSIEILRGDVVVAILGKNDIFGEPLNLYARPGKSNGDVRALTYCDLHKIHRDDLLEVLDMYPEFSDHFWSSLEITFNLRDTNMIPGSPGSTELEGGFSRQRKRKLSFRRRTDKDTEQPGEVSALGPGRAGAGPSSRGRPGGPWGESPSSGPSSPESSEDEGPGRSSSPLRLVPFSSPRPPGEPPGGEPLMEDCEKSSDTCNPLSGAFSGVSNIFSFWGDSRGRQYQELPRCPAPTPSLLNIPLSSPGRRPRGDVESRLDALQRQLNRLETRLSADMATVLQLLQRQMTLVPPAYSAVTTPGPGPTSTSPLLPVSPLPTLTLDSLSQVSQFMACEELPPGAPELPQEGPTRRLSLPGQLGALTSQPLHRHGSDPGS
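Also: peak tail current of the secondary pulse compared with the same well before compound.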

Going from `O=C(CSc1nnc(NC(=O)C2CC2)s1)Nc1ccc(F)cc1` to `O=C(CSc1nnc(-c2ccccc2Cl)o1)Nc1ccccn1`, the “hERG current change (%, negative = inhibition) at 10uM” value rises from 12.5% to 14.9%.

First: COc1ccc(-c2nc3n(n2)C(c2ccncc2)C(C(N)=O)=C(C)N3)cc1 (centres unmarked)
Second: Cc1ccc(SCC(=O)NCc2ccncc2)cc1
The “hERG current change (%, negative = inhibition) at 10uM” value of the first is higher: 0.391% for the first, -6.77% for the second.

Compared with `CCOc1ccc(C(CC(=O)O)NC(=O)c2ccco2)cc1` (centres unmarked), `O=C(NCC1CCCO1)c1cccc(NC(=O)c2ccco2)c1` (centres unmarked) is lower in “hERG current change (%, negative = inhibition) at 10uM” value: 11% for the first, 0.813% for the second.

Going from `COc1cc(/C=N/n2cnnc2)ccc1OCc1ccccc1` to `COc1ccc(-c2nn(-c3ccccc3C)cc2CNCc2cccnc2)cc1F`, the “hERG current change (%, negative = inhibition) at 10uM” value falls from 6.55% to -38.3%.

Compared with `CN(C)S(=O)(=O)c1cccc(NC(=O)c2cccc(S(=O)(=O)N3CCc4ccccc43)c2)c1`, `COc1ccc(OC)c(NC(=O)c2ccccc2N(C)S(=O)(=O)c2ccc(C)cc2)c1` is lower in “hERG current change (%, negative = inhibition) at 10uM” value: -4.62% for the first, -9.39% for the second.

Compared with `CN(C(=O)c1ccc(Cl)c([N+](=O)[O-])c1)C1(C)CCS(=O)(=O)C1` (centres unmarked), `CC(=O)N1c2ccc(S(=O)(=O)N3CCC(C(=O)Nc4cccc(Cl)c4)CC3)cc2CC1C` (centres unmarked) is higher in “hERG current change (%, negative = inhibition) at 10uM” value: -10.9% for the first, 15.1% for the second.

First: CSc1ccccc1C(=O)C1CCCN(Cc2ccn[nH]2)C1 (centres unmarked)
Second: CSc1ccccc1C(=O)C1CCCN(Cc2ccncc2)C1 (centres unmarked)
The “hERG current change (%, negative = inhibition) at 10uM” value of the first is higher: -8.34% for the first, -41.7% for the second.

Compared with `CSc1ccccc1C(=O)C1CCCN(Cc2c(C)n(C)n(-c3ccccc3)c2=O)C1` (centres unmarked), `CSc1ccccc1C(=O)C1CCCN(Cc2cnn(-c3ccccc3)c2)C1` (centres unmarked) is lower in “hERG current change (%, negative = inhibition) at 10uM” value: -16.2% for the first, -67.4% for the second.

First: O=C(C1CCCN(Cc2ccc(Cl)cc2)C1)N1CCCCC1.O=C(O)C(=O)O (centres unmarked)
Second: O=C(c1ccc(Cl)cc1)C1CCCN(Cc2cnn(-c3ccccc3)c2)C1 (centres unmarked)
The “hERG current change (%, negative = inhibition) at 10uM” value of the first is higher: -14.9% for the first, -74.6% for the second.

Going from `CSc1ncc(CN2CCCC(C(=O)c3ccccc3SC)C2)cn1` (centres unmarked) to `CSc1ccccc1C(=O)C1CCCN(Cc2ccccn2)C1` (centres unmarked), the “hERG current change (%, negative = inhibition) at 10uM” value rises from -65.1% to -12.6%.

Going from `Cc1cc(C)n2c(SCC(=O)NC3CCCCC3C)nnc2n1` (centres unmarked) to `Cc1oc(-c2ccccc2F)nc1CSCC(=O)NC1CC1`, the “hERG current change (%, negative = inhibition) at 10uM” value falls from 29.5% to 3.12%.

Going from `CCN(C(=O)COC(=O)/C=C/c1ccco1)c1c(N)n(Cc2ccccc2)c(=O)[nH]c1=O` to `CCc1nc(N2CCN(C(=O)c3ccco3)CC2)c2oc3ccccc3c2n1.Cl`, the “hERG current change (%, negative = inhibition) at 10uM” value falls from -1.01% to -64.8%.

Going from `CC(C)CC(NC(=O)CCC(=O)OCC(=O)[C@@]1(O)CCC2[C@@H]3CCC4=CC(=O)C=C[C@]4(C)C3[C@@H](O)C[C@@]21C)C(=O)O` (some centres unmarked) to `CCOC(=O)C1CCN(C(=O)c2ccc(OC3CCN(C(=O)CCOC)CC3)cc2)CC1`, the “hERG current change (%, negative = inhibition) at 10uM” value rises from 0.23% to 8.91%.

Going from `CN(CCC#N)CC(=O)Nc1ccc(S(N)(=O)=O)cc1` to `Cc1ccccc1C(=O)NC(NC(=S)Nc1ccc(S(N)(=O)=O)cc1)C(Cl)(Cl)Cl` (centres unmarked), the “hERG current change (%, negative = inhibition) at 10uM” value rises from 13.3% to 19.3%.

Going from `CCc1cc(C(=O)N2CCCC(C(=O)c3cccc(OC(C)C)c3)C2)n(C)n1` (centres unmarked) to `CCOC(=O)C1CCCN(CC(=O)Nc2c(C(=O)OC)[nH]c3ccc(Br)cc23)C1` (centres unmarked), the “hERG current change (%, negative = inhibition) at 10uM” value falls from -6.49% to -30.9%.

First: CCc1nc(N2CCC(C)CC2)c2oc3ccccc3c2n1.Cl
Second: Cc1nc(N2CCC(C)CC2)c2oc3ccccc3c2n1
The “hERG current change (%, negative = inhibition) at 10uM” value of the first is lower: 5.55% for the first, 6.63% for the second.

First: Cc1nc(N2CCN(C(=O)c3ccco3)CC2)c2oc3ccccc3c2n1.Cl
Second: O=C(c1ccco1)N1CCN(c2ncnc3c2oc2ccccc23)CC1
The “hERG current change (%, negative = inhibition) at 10uM” value of the first is higher: -54.8% for the first, -55.4% for the second.

Going from `O=C(c1ccco1)N1CCN(c2ncccn2)CC1` to `Cc1cc(C)cc(NC(=S)N2CCN(c3ncccn3)CC2)c1`, the “hERG current change (%, negative = inhibition) at 10uM” value rises from -18.2% to 13%.

First: Clc1ccc(N2CCN(c3ncnc4c3oc3ccccc34)CC2)cc1
Second: Cc1nc(N2CCOCC2)c2oc3ccccc3c2n1
The “hERG current change (%, negative = inhibition) at 10uM” value of the first is higher: 4.58% for the first, -9.35% for the second.

Compared with `CCc1nc(N2CCCCC2)c2oc3ccccc3c2n1.Cl`, `Cc1cc(-c2nn(-c3ccccc3F)cc2CN2CCC(C(N)=O)CC2)c(C)s1` is lower in “hERG current change (%, negative = inhibition) at 10uM” value: 6.57% for the first, -28.5% for the second.

Compared with `CC(C)=NN/C(N)=N/C(=S)Nc1ccc(C)cc1`, `Cc1ccc(C(=O)NCCc2cccs2)cc1` is higher in “hERG current change (%, negative = inhibition) at 10uM” value: -3.24% for the first, 7.84% for the second.

First: O=C(CCSc1ccc(Cl)cc1)NCc1ccncc1
Second: Cc1ccc(SCCC(=O)NCc2ccncc2)cc1
The “hERG current change (%, negative = inhibition) at 10uM” value of the first is higher: -32.7% for the first, -61.9% for the second.

Going from `CCN(C1CCCCC1)S(=O)(=O)c1ccc(S(=O)(=O)NCc2ccncc2)cc1` to `Cc1ccc(S(=O)(=O)N(CC(=O)NCc2ccncc2)C2CCCCC2)cc1`, the “hERG current change (%, negative = inhibition) at 10uM” value falls from -4.63% to -63%.

First: O=C(CN(C1CCCCC1)S(=O)(=O)c1ccc(F)cc1)NCc1ccncc1
Second: O=C(CN(C1CCCCC1)S(=O)(=O)c1ccc(Cl)cc1)NCc1ccncc1
The “hERG current change (%, negative = inhibition) at 10uM” value of the first is higher: -41.9% for the first, -69.8% for the second.

Going from `O=C(CN(C1CCCCC1)S(=O)(=O)c1ccc(Cl)cc1)NCCCO` to `CS(=O)(=O)N(CC(=O)NCc1ccc(Cl)cc1)C1CCCCC1`, the “hERG current change (%, negative = inhibition) at 10uM” value falls from -25.8% to -26.1%.

First: CN(CC(=O)NCc1ccncc1)S(=O)(=O)c1ccc(Br)cc1
Second: O=C(CN(C1CCCCC1)S(=O)(=O)c1ccc(Br)cc1)NCc1ccncc1
The “hERG current change (%, negative = inhibition) at 10uM” value of the first is higher: -13.4% for the first, -72.9% for the second.

Compared with `CS(=O)(=O)N(CC(=O)NCc1ccncc1)C1CCCCC1`, `COC(=O)c1[nH]c2ccc(C)cc2c1NC(=O)NC1CCCCC1` is higher in “hERG current change (%, negative = inhibition) at 10uM” value: 1.91% for the first, 8.55% for the second.

First: NNC(=O)CSc1nc(-c2ccccc2)cn1-c1ccccc1
Second: O=c1cc(CO)oc(C(Nc2ccccn2)c2ccccc2F)c1O (centres unmarked)
The “hERG current change (%, negative = inhibition) at 10uM” value of the first is lower: -0.037% for the first, 17.5% for the second.

Compared with `Cc1ccccc1NC(=O)C1CCN(c2cnccn2)CC1`, `Cc1cc(-c2nn(-c3ccccc3F)cc2CN2CCN(c3ccccn3)CC2)c(C)s1` is higher in “hERG current change (%, negative = inhibition) at 10uM” value: -14.7% for the first, 18.6% for the second.

Going from `CCSc1ccc([C@@H]2[C@H]3C(=O)N(C)C(=O)[C@H]3[C@]3(C(=O)OC)CCCCN23)cc1OC.O=C(O)C(F)(F)F` to `COC(=O)c1[nH]c2ccc(Br)cc2c1NC(=O)CN1CCCCC1CCO` (centres unmarked), the “hERG current change (%, negative = inhibition) at 10uM” value rises from -8.41% to -2.6%.

First: COc1cccc(OC)c1C(=O)Nc1ccc2c(c1)Cc1ccccc1-2
Second: COc1ccc(-c2nn(-c3ccccc3C)cc2CNCCc2cnc[nH]2)cc1F
The “hERG current change (%, negative = inhibition) at 10uM” value of the first is higher: 15.5% for the first, -70.6% for the second.

Compared with `CCn1cc(CNCc2cn(-c3ccccc3C)nc2-c2ccc(OC)c(F)c2)cn1`, `Cc1cc(-c2nn(-c3ccccc3F)cc2CNCCc2cnc[nH]2)c(C)s1` is lower in “hERG current change (%, negative = inhibition) at 10uM” value: -22% for the first, -53.6% for the second.

Going from `Cc1cc(-c2nn(-c3ccccc3F)cc2CN2CCCC(O)C2)c(C)s1` (centres unmarked) to `Cc1cc(-c2nn(-c3ccccc3F)cc2CN2CCCC(CO)C2)c(C)s1` (centres unmarked), the “hERG current change (%, negative = inhibition) at 10uM” value rises from -9.16% to -7.33%.

Compared with `Cc1cc(-c2nn(-c3ccccc3F)cc2CN2CCC(O)CC2)c(C)s1`, `Cc1cc(-c2nn(-c3ccccc3F)cc2CN2CCN(c3ccncc3)CC2)c(C)s1` is lower in “hERG current change (%, negative = inhibition) at 10uM” value: -28.9% for the first, -94.3% for the second.

Compared with `Cc1cc(-c2nn(-c3ccccc3F)cc2CNCCc2cnccn2)c(C)s1`, `Cc1cc(-c2nn(-c3ccccc3F)cc2CN(C)CC(O)CO)c(C)s1` (centres unmarked) is higher in “hERG current change (%, negative = inhibition) at 10uM” value: -52.3% for the first, -22.3% for the second.

Going from `COc1cc(/C=C/C(=O)OCC(=O)NCC(=O)Nc2cccc(C)c2C)ccc1OC(F)F` to `CCC(C)(C)NC(=O)C(c1ccc(OC)cc1)N(C(=O)CCC(=O)Nc1cc(C)on1)c1cccc(OC)c1` (centres unmarked), the “hERG current change (%, negative = inhibition) at 10uM” value rises from -25.7% to 1.47%.

Going from `Cc1cc(C)nc(SC(C)CNS(=O)(=O)c2ccccc2)n1` (centres unmarked) to `CCC(Sc1nc2ccncc2[nH]1)C(=O)Nc1cc(Cl)ccc1C` (centres unmarked), the “hERG current change (%, negative = inhibition) at 10uM” value falls from 0.485% to -44.3%.

Compared with `O=C(Cn1cncn1)N/N=C/c1cc([N+](=O)[O-])ccc1O`, `CC(C)c1c(C(=O)N/N=C/c2ccsc2)nnn1-c1nonc1N` is higher in “hERG current change (%, negative = inhibition) at 10uM” value: 1.67% for the first, 23.8% for the second.

Going from `CCOC(=O)CSc1nc2cc3c(cc2cc1C#N)OCCO3` to `COC(=O)c1[nH]c2ccc(Cl)cc2c1NC(=O)CCN1CCOCC1`, the “hERG current change (%, negative = inhibition) at 10uM” value falls from 19% to 2.71%.

Compared with `COC(=O)c1[nH]c2ccc(Br)cc2c1NC(=O)C(C)N1CCN(C2CCCCC2)CC1` (centres unmarked), `COC(=O)c1[nH]c2ccc(C)cc2c1NC(=O)C(C)N1CCN(C2CCCCC2)CC1` (centres unmarked) is higher in “hERG current change (%, negative = inhibition) at 10uM” value: -78.2% for the first, -77% for the second.

First: COC(=O)c1[nH]c2ccc(Br)cc2c1NC(=O)CN1CCN(C2CCCCC2)CC1
Second: COC(=O)c1[nH]c2ccc(Cl)cc2c1NC(=O)CCN1CCN(C2CCCCC2)CC1
The “hERG current change (%, negative = inhibition) at 10uM” value of the first is higher: -78.7% for the first, -80% for the second.

Going from `COC(=O)c1[nH]c2ccccc2c1NC(=O)C(C)N1CC(C)OC(C)C1` (centres unmarked) to `COC(=O)c1[nH]c2ccccc2c1NC(=O)C(C)N1CCOCC1` (centres unmarked), the “hERG current change (%, negative = inhibition) at 10uM” value rises from 5.31% to 9.7%.

First: COC(=O)c1[nH]c2ccc(Cl)cc2c1NC(=O)CN1CCC(C(N)=O)CC1
Second: COC(=O)c1[nH]c2ccc(Br)cc2c1NC(=O)CN1CCCc2ccccc21
The “hERG current change (%, negative = inhibition) at 10uM” value of the first is higher: -2.26% for the first, -4.4% for the second.
